HT1080 IDH1KD tx: qHTS for induction of synthetic lethality in tumor cells producing 2HG: qHTS for the HT-1080-IDH1KD cell line | HT-1080 IDH1 knockdown viability, ATP luminescence, 48 h | Potency, µM (titrated, usually from 46.1 µM), actives largely listed as cytotoxic | 360,000 compounds, 2% hits
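HT-1080-IDH1KD cells (IDH1 knocked down), 750/well in RPMI with 5% FBS, treated with compound 48 h at 37 degrees C. Viability by CellTiter-Glo luminescence, normalised to DMSO and no-cell wells; concentration-response curves classed.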
HT1080-NT tox: qHTS for induction of synthetic lethality in tumor cells producing 2HG: qHTS for the HT-1080-NT fibrosarcoma cell line | HT-1080-NT fibrosarcoma viability, CellTiter-Glo ATP luminescence, 48 h | Potency, µM (titrated, usually from 46.1 µM), usual class: cytotoxic | 360,000 compounds, 1.6% hits;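 also: NT is the 2HG producing partner of a matched IDH1 knockdown line; nearly all actives have a fitted effect of over 55% in size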
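HT-1080-NT fibrosarcoma cells (2HG-overproducing), 750 cells/well in RPMI with 5% FBS, dosed after 2 h and incubated 48 h at 37C. CellTiter-Glo luminescence normalized to DMSO and no-cell wells; concentration-response curves fitted and classed.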
TDP1 cell noCPT: qHTS for Inhibitors of human tyrosyl-DNA phosphodiesterase 1 (TDP1): qHTS in cells in absence of CPT | DT40 Tdp1-/- hTDP1 cells, no CPT, ATP luminescence, 48 h | Potency, µM (titrated, usually from 46.2 µM), hits mostly inhibitors | 420,000 compounds, 15% hits | AID 686978, 2013; also: nearly all actives have a fitted effect of over 55% in size
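Cells were dispensed at 400 per well, compounds added by pin tool, plates incubated ≥48 hr at 37 °C, then CellTiter-Glo added for 30 min at room temperature before luminescence reading. Line: DT40 Tdp1-/- complemented with hTDP1; camptothecin omitted.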
DT40 TDP1 CPT: qHTS for Inhibitors of human tyrosyl-DNA phosphodiesterase 1 (TDP1): qHTS in cells in presence of CPT | chicken DT40 Tdp1-/-;hTDP1 cells + 20 nM CPT, ATP luminescence, 48 h | Potency, µM (titrated, usually from 46.2 µM), usual class: inhibitors | AID 686979, 2013 | 420,000 compounds, 12% hits; also: nearly all actives have a fitted effect of over 55% in size
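Chicken DT40 Tdp1-/- cells stably complemented with human TDP1 were seeded at 400 cells/well in medium containing 20 nM camptothecin, exposed to pin-transferred compounds, and grown at 37 °C for at least 48 hr. Viability was read as ATP luminescence.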
IL1B secr inh: qHTS for Inhibitors of Inflammasome Signaling: IL-1-beta AlphaLISA Primary Screen; activity change, % at 57.5 µM; 360,000 compounds, 4.7% hits; AID 743279, 2014; THP-1 LPS/ATP IL-1B secretion, AlphaLISA, 16 h; hits give low values; in the data active = activity change below about -50%; inconclusive = mostly about -30% to -49%
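THP-1 cells pretreated 1 hr with compounds (up to 57.5 uM final), then stimulated with LPS (250 ng/mL final) plus ATP (1.25 mM final); secreted IL-1B measured by AlphaLISA after 16 hr, decreased signal indicating inhibition.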
ELG1 repair inh: qHTS screen for small molecules that inhibit ELG1-dependent DNA repair in human embryonic kidney (HEK293T) cells expressing luciferase-tagged ELG1; HEK293T ELG1-luciferase reporter, luminescence, 16 h; DNA damage induced by 5-fluorouridine; Potency, µM (top dose mostly 46.1 µM), actives largely listed as inhibitors; 330,000 compounds, 2.3% hits; also: nearly all actives have a fitted effect of over 55% in size
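Quantitative HTS, concentration-response format. 2,000 cells/well co-treated with 5-fluorouridine and compound, 16 hr in 5% CO2 at 37 °C; ONE-Glo luminescence read after 30 min.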
Hits are given with their value; – = inactive; ? = inconclusive; · = no result given; ! = a repeat was not active; [ ] = remark or other dose. Only some compounds are listed: those with a hit (about 19% of all), similar ones and a draw of the others. Unless noted, calls follow the shape of the dose curve; as a rule, active = well fitted curve in the direction sought with a large enough effect; inconclusive = small, poorly fitted or top-dose-only effect, or another doubt; inactive = no such curve, though single readings can be large; an effect the other way counts as inactive or inconclusive.

SMILES	HT1080 IDH1KD tx	HT1080-NT tox	TDP1 cell noCPT	DT40 TDP1 CPT	IL1B secr inh	ELG1 repair inh
O=c1c2ccccc2ncn1-c1ccc([N+](=O)[O-])cc1[N+](=O)[O-]	–	–	18µM	16µM	-64	15µM
Cc1c(C)n(C)c2ccc(C(=O)NCCc3ccco3)cc12	–	–	16.4µM	?	?	–
O=C(Nc1cccc(C2=NCCN2)c1)Nc1cccc(C2=NCCN2)c1	–	–	7.31µM	9.2µM	?	·
CCn1nc(C)cc1C(=O)N1CCCC(C(=O)c2ccc(Oc3ccccc3)cc2)C1 (stereo unspecified)	–	–	?	?	–	?
COc1ccccc1-c1nccc(NCc2cccs2)n1	·	·	?	21µM	·	·
C=CCc1c(C)nc(C)nc1N/N=C/c1ccc([N+](=O)[O-])cc1	–	?	16µM	?	–	?
CSc1nn(CC(=O)Nc2ccccc2F)c(N)c1S(=O)(=O)c1ccccc1	·	·	–	–	·	·
CSc1ccccc1OCc1cc(C(=O)N(C)Cc2ccc(C)o2)no1	–	–	?	16µM	-67	?
COc1ccccc1OCC(=O)Nc1cccc(-c2nnc(-c3ccco3)o2)c1	?	–	21µM	?	–	?
C=CCNC(=S)N/N=C/c1ccc(C)c([N+](=O)[O-])c1	–	–	6.51µM	14.6µM	?	–
CCN1C(=O)c2cccc3c(S(=O)(=O)NCc4ccccc4)ccc1c23	–	–[9.24 µM]	?	?	–	?
Cc1ccccc1NC(=O)c1c(NC(=O)c2ccco2)sc2c1CCC(C(C)(C)C)C2 (stereo unspecified)	·	·	–	–	·	·
CCc1cccc(CC)c1NC(=S)NCc1ccc2c(c1)OCO2	–	–	18µM	23µM	–	–
COCC(=O)N1CCC(Oc2ccc(C(=O)NCCCC3CCCC3)cc2)CC1	–	–	18µM	13µM	–	–
O=C(O)c1c2c(nc3ccccc13)CCCC2	·	·	–	–	·	·
COc1ccc(Br)cc1CN(C)CC(=O)NCc1ccc(F)cc1	–	–	18.4µM	?	?	?
C=CC[n+]1c(-c2ccc(OCC)cc2)csc1NNC(=O)Nc1ccccc1	?	?	5.8µM	7.31µM	–	?
CC(C)(C)c1ccc(/C=C(\c2nc3ccccc3[nH]2)S(=O)(=O)c2ccccc2)cc1	6.5µM	6.5µM	?	23µM	-96	·
O=C(NCCc1ccccc1)c1ccc(CSc2nc3ccncc3n2Cc2ccccc2F)cc1	·	·	?	15µM	·	·
Cc1ccc(S(=O)(=O)/N=C2/C=C(Sc3ncn[nH]3)C(=O)c3ccccc32)cc1	3.66µM	18.4µM	0.366µM	0.326µM	-104.8	16.4µM
c1ccc(-c2nc(-c3ccco3)cs2)nc1	–	–	16µM	15µM	–	?
c1ccc(-c2csc(Nc3ccc4c(c3)OCCO4)n2)cc1	–	–	?	15µM	–	·
COCOc1cccc(CN2CCC(C)(Oc3cccc(OC)c3)C2)c1 (stereo unspecified)	–	–	?	18µM	–	·
CCCNC(=O)CCCN1C(=O)CCn2nc(-c3cccn3C)cc21	·	·	–	–	·	·
O=c1ccc(/C=C/c2ccccc2)nn1Cc1ccc(F)cc1	–	–	–	–	-59.7	–
SMILES	HT1080 IDH1KD tx	HT1080-NT tox	TDP1 cell noCPT	DT40 TDP1 CPT	IL1B secr inh	ELG1 repair inh
FC(F)(F)c1cc(CO[C@H]2CCCN[C@H]2c2ccccc2)cc(C(F)(F)F)c1	·	·	13µM	11µM	·	·
CCN(CC)c1ccc(-n2nc3cc(C)c(NC(=O)c4ccccc4F)cc3n2)cc1	·	·	?	–	·	·
CC(C)COc1ccc(CNC(=S)N/N=C/c2ccc([N+](=O)[O-])cc2)cc1	–	–	–	–	–	?
CCOC(=O)c1ccccc1NC(=O)Cn1ccn2nc(-c3ccc(OCC)cc3)cc2c1=O	·	·	–	–	·	·
COc1ccc(/C=C/C(=O)NNC(=O)C(C)Oc2ccccc2F)cc1OC (stereo unspecified)	–	–	–	–	–	–
O=C(Nc1c(C(=O)c2ccc(F)cc2)oc2ccccc12)c1cc(-c2ccccc2)on1	·	·	–	–	·	·
CCCC(=O)N1CCN(c2ccc(NC(=O)c3ccc(N4CCCC4)c([N+](=O)[O-])c3)cc2Cl)CC1	–	–	7.3µM	18µM	–	·
Cc1ccc(C2=NN=C(NC(=O)CSc3nnc4c5ccccc5n(C)c4n3)SC2)cc1	29µM	?	9.2µM	10µM	–	?
O=C1Nc2c(Br)cccc2C1=O	–	–	11.6µM	8.2µM	–	?
O=C(Cn1nc2c(cc1=O)CCCC2)Nc1ccccc1C(F)(F)F	·	·	–	–	·	·
O=c1c2ccccc2nc2sc(Nc3cccc(C(F)(F)F)c3)nn12	·	·	–	–	·	·
COc1cc(C(c2nnnn2C2CCCC2)N2CCN(C(=O)c3ccco3)CC2)cc(OC)c1OC (stereo unspecified)	–	–	–	–	–	–
CC1CCCCN1C(=O)c1cc2nc(-c3ccccc3)cc(-c3ccccc3)n2n1 (stereo unspecified)	?	?	23µM	16µM	-61	16µM
Cc1cccc(C(=O)N[C@H]2CC[C@@H](n3cc(C(=O)N4CCCC4)nn3)CC2)c1	·	·	–	–[9.04 µM]	·	·
COCC(C)NC(=O)CSc1nc(-c2ccccc2)c(-c2ccccc2)o1 (stereo unspecified)	–	–	8.2µM	12µM	–	?
O=C(NN=C1CCCCCC1)c1cc(-c2ccccc2)nc2ccccc12	?	–	14.6µM	16.4µM	–	–
Cc1ccc(-c2nnc(Nc3cccc(Cl)c3)c3ccccc23)cc1S(=O)(=O)N1CCOCC1	·	·	4.1µM	16µM	·	·

Source: PubChem (National Center for Advancing Translational Sciences (NCATS))
